Reference: ChEMBL document CHEMBL1157539, “Thousands of chemical starting points for antimalarial lead identification” (Nature, 2010)

How the values were obtained:
Assay type in all cases: functional
Plasmodium falciparum [1] = assay: GSK_TCMDC: Inhibition of Plasmodium falciparum 3D7 in whole red blood cells, using parasite LDH activity as an index of growth. Test compounds present at 2uM
Plasmodium falciparum [2] = assay: GSK_TCMDC: Inhibition of Plasmodium falciparum Dd2 in whole red blood cells, using parasite LDH activity as an index of growth. Test compounds present at 2uM
HepG2 = assay: GSK_TCMDC: Percent inhibition of human HepG2 cell line. Test compounds present at 10uM.

Molecule `CCc1c(C)nc(-n2nc(C)cc2NC(=O)CCc2ccccc2)[nH]c1=O` has an Inhibition (Plasmodium falciparum [1]) of 97%, an Inhibition (Plasmodium falciparum [2]) of 97% and an Inhibition (HepG2) of 48%.
`COc1cc(CCNc2nc(NCc3cccc4ccccc34)nc(N3CCC(N)CC3)n2)ccc1O.O=C(O)C(F)(F)F` showed an Inhibition (Plasmodium falciparum [1]) of 100%, an Inhibition (Plasmodium falciparum [2]) of 59% and an Inhibition (HepG2) of 16%.
With `O=C(NC1CCN(Cc2ccccc2O)C1)c1ccc(Cl)c(Cl)c1.O=C(O)C(F)(F)F` (stereo not drawn) the Inhibition (Plasmodium falciparum [1]) was 92%, the Inhibition (Plasmodium falciparum [2]) was 62% and the Inhibition (HepG2) was 0%.
`Cc1ccc(NC(=O)c2cccc(C#N)c2)cc1-c1ccc(C(=O)Nc2ccncc2)cc1` gave an Inhibition (Plasmodium falciparum [1]) of 94%, an Inhibition (Plasmodium falciparum [2]) of 64% and an Inhibition (HepG2) of 38%.
Molecule `O=C(Nc1cccc(-c2ccc(CN3CCCC3)cc2)c1)c1cccc(F)c1.O=C(O)C(F)(F)F` has an Inhibition (Plasmodium falciparum [1]) of 99%, an Inhibition (Plasmodium falciparum [2]) of 17% and an Inhibition (HepG2) of 20%.
Molecule `Cc1ccc(NC(=O)c2ccc(CN3CCCN(CC4CCCCC4)CC3)cc2)cc1F.O=C(O)C(F)(F)F` has an Inhibition (Plasmodium falciparum [1]) of 92%, an Inhibition (Plasmodium falciparum [2]) of 61% and an Inhibition (HepG2) of 51%.
Molecule `Cc1cc(C(=O)Nc2ccc3c(c2)CCN3C2CCN(Cc3cccc4cc[nH]c34)C2)no1` (stereo not drawn) has an Inhibition (Plasmodium falciparum [1]) of 97%, an Inhibition (Plasmodium falciparum [2]) of 96% and an Inhibition (HepG2) of 0%.
For `CN1CCCc2ccc(NC(=O)c3cc(-c4ccc(Cl)cc4)cs3)cc2C1.O=C(O)C(F)(F)F`, the Inhibition (Plasmodium falciparum [1]) was 94%, the Inhibition (Plasmodium falciparum [2]) was 40% and the Inhibition (HepG2) was 35%.
In the case of `COCCNc1nc(N2CCC(CNC(=O)c3ccc(-c4ccc(C(=O)N(C)C)cc4C)cc3)CC2)nc2cc(OC)c(OC)cc12`, the Inhibition (Plasmodium falciparum [1]) is reported as 98%, the Inhibition (Plasmodium falciparum [2]) is reported as 97% and the Inhibition (HepG2) is reported as 12%.
Work on `Fc1ccc2[nH]cc(CCNCc3ccc(-c4cccc(-c5nc6ccccc6[nH]5)c4)cc3)c2c1.O=C(O)C(F)(F)F` yielded an Inhibition (Plasmodium falciparum [1]) of 100%, an Inhibition (Plasmodium falciparum [2]) of 99% and an Inhibition (HepG2) of 69%.
`O=C(Nc1cccc(-c2ccc(-c3nc4ccccc4[nH]3)s2)c1)c1ccncc1` showed an Inhibition (Plasmodium falciparum [1]) of 92%, an Inhibition (Plasmodium falciparum [2]) of 29% and an Inhibition (HepG2) of 67%.
`CN1CCCC1CNS(=O)(=O)c1ccc(C(=O)NCC2CC2)cc1.O=C(O)C(F)(F)F` (stereo not drawn) was tested, and the Inhibition (Plasmodium falciparum [1]) was 91%, the Inhibition (Plasmodium falciparum [2]) was 0% and the Inhibition (HepG2) was 17%.
For `NCCNc1ccc([N+](=O)[O-])cc1C(=O)Nc1cccc(C(F)(F)F)c1`, the Inhibition (Plasmodium falciparum [1]) was 94%, the Inhibition (Plasmodium falciparum [2]) was 33% and the Inhibition (HepG2) was 1%.
For `Nc1nc(N)c2c(ccc3c2ccn3CC2CC2)n1`, the Inhibition (Plasmodium falciparum [1]) was 96%, the Inhibition (Plasmodium falciparum [2]) was 3% and the Inhibition (HepG2) was 46%.
For `O=C(NCCCCCN1CCC(c2c[nH]c3ccccc23)CC1)Nc1ccc(Br)cc1`, the Inhibition (Plasmodium falciparum [1]) was 91%, the Inhibition (Plasmodium falciparum [2]) was 0% and the Inhibition (HepG2) was 24%.
With `COc1ccc(S(=O)(=O)Nc2ccc(C(=O)NCc3ccc(C(F)(F)F)cc3)cc2)cc1N1CCN(CC2CC2)CC1.O=C(O)C(F)(F)F` the Inhibition (Plasmodium falciparum [1]) was 95%, the Inhibition (Plasmodium falciparum [2]) was 1% and the Inhibition (HepG2) was 34%.
Work on `CC(OC(=O)c1ccc(C(=O)NCC2CC2)cc1)C(C)(C)C` (stereo not drawn) yielded an Inhibition (Plasmodium falciparum [1]) of 93%, an Inhibition (Plasmodium falciparum [2]) of 86% and an Inhibition (HepG2) of 10%.
`CCc1ccc(CN(CCCOc2cccc(CC(=O)NCc3c[nH]cn3)c2)Cc2ccc(-n3ccnc3)cc2)cc1` was tested, and the Inhibition (Plasmodium falciparum [1]) was 99%, the Inhibition (Plasmodium falciparum [2]) was 28% and the Inhibition (HepG2) was 1%.
`CC(=O)N(Cc1ccc(CC(C)NCCc2cccc(Cl)c2)cc1)Cc1ccc(CC(C)NCCc2cccc(Cl)c2)cc1` (stereo not drawn) was tested, and the Inhibition (Plasmodium falciparum [1]) was 100%, the Inhibition (Plasmodium falciparum [2]) was 94% and the Inhibition (HepG2) was 98%.
Molecule `COc1cc(NC(=O)c2cc([N+](=O)[O-])ccc2NC(=O)CNC2CCCC(C)C2C)cc(OC)c1` (stereo not drawn) has an Inhibition (Plasmodium falciparum [1]) of 97%, an Inhibition (Plasmodium falciparum [2]) of 80% and an Inhibition (HepG2) of 21%.
In the case of `COc1ccc2nccc(NCC3(O)CCN(CCc4ccc5c(c4)OCCO5)CC3)c2n1.Cl`, the Inhibition (Plasmodium falciparum [1]) is reported as 100%, the Inhibition (Plasmodium falciparum [2]) is reported as 87% and the Inhibition (HepG2) is reported as 35%.
In the case of `Cc1nc(C)c(C2CCC(c3ccc(Cl)cc3)CC2)c(O)c1Cl` (stereo not drawn), the Inhibition (Plasmodium falciparum [1]) is reported as 98%, the Inhibition (Plasmodium falciparum [2]) is reported as 97% and the Inhibition (HepG2) is reported as 37%.
`COc1ccc(CNCc2ccccc2)cc1-c1ccc(S(=O)(=O)NCCN2CCCC2)c(F)c1.O=C(O)C(F)(F)F` gave an Inhibition (Plasmodium falciparum [1]) of 87%, an Inhibition (Plasmodium falciparum [2]) of 42% and an Inhibition (HepG2) of 29%.
For `CC(C)c1sc(N2CCN(C)CC2)nc1C(=O)NCCc1cccc(Cl)c1.O=C(O)C(F)(F)F`, the Inhibition (Plasmodium falciparum [1]) was 91%, the Inhibition (Plasmodium falciparum [2]) was 15% and the Inhibition (HepG2) was 9%.
`CS(=O)(=O)c1ccc(CCNCc2ccc(-c3ccc(CN(C(=O)C4CC(=O)c5ccccc54)C4Cc5ccccc5C4)cc3)nc2)cc1.O=C(O)C(F)(F)F` (stereo not drawn) gave an Inhibition (Plasmodium falciparum [1]) of 90%, an Inhibition (Plasmodium falciparum [2]) of 21% and an Inhibition (HepG2) of 5%.
`COc1cc(F)c2ncc(Cl)c(CCN3CCC(NCc4ccc5c(c4)OCCO5)CC3)c2c1.Cl` was tested, and the Inhibition (Plasmodium falciparum [1]) was 97%, the Inhibition (Plasmodium falciparum [2]) was 92% and the Inhibition (HepG2) was 35%.
In the case of `Cc1cccc2nc(-c3ccc(-c4ccc(CNCCc5ccncc5)cc4)cc3)[nH]c12.O=C(O)C(F)(F)F`, the Inhibition (Plasmodium falciparum [1]) is reported as 100%, the Inhibition (Plasmodium falciparum [2]) is reported as 98% and the Inhibition (HepG2) is reported as 34%.
With `CCOC(=O)NCC(=O)Nc1cccc(-c2cccc(-c3nc4cc(C(F)(F)F)ccc4[nH]3)c2)c1` the Inhibition (Plasmodium falciparum [1]) was 91%, the Inhibition (Plasmodium falciparum [2]) was 34% and the Inhibition (HepG2) was 59%.
Work on `Cc1cc(C=C2SC(=Nc3ccccc3)N(C3CCCC3)C2=O)c(C)n1-c1ccc(Cl)cc1` yielded an Inhibition (Plasmodium falciparum [1]) of 100%, an Inhibition (Plasmodium falciparum [2]) of 70% and an Inhibition (HepG2) of 0%.
`CCOc1ccc2nc(C)cc(N/N=C/c3ccccc3[N+](=O)[O-])c2c1` was tested, and the Inhibition (Plasmodium falciparum [1]) was 100%, the Inhibition (Plasmodium falciparum [2]) was 99% and the Inhibition (HepG2) was 91%.
Work on `Cc1cc(N2CCNCC2)c2cc(NC(=O)Nc3ccc(Cl)c(Cl)c3)ccc2n1.Cl` yielded an Inhibition (Plasmodium falciparum [1]) of 100%, an Inhibition (Plasmodium falciparum [2]) of 86% and an Inhibition (HepG2) of 23%.
